From PubChem BioAssay
Hits are enriched below; roughly 7% of the tested compounds scored in any of these assays.
PI5P4Ka inh – PI5P4K alpha (human) kinase inhibition. actives 1.2% (n = 330,000). P48426. max response, %. AID 652105. PI5P4Kalpha enzyme, ADP-Glo luminescence, 60 min; stronger effect = lower value; active means max response of -50% or lower; inconclusive means between -30% and -50%; inactive means -30% or higher; further: value at the top dose of about 77 µM; on the % scale 0 is the no-effect control and ±100 the full control effect
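Reactions run in 0.038 M HEPES pH 7.4, 0.28 mM EGTA, 0.1% CHAPS and 5% DMSO, with PI5P4Kalpha, substrate, compound and 5 microM ATP final, one hour at room temperature. Readout is ADP-Glo luminescence.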
GCN5L2 inh – inhibitors of human GCN5L2 histone acetyltransferase; Q92830; GCN5L2 HAT assay, ThioGlo1 CoA-SH fluorescence; Potency, µM (series often up to 58.9 µM), for the others: at the highest dose activity change, negative = inhibition, usual class: inhibitors; actives 0.21% (n = 390,000); AID 504327; further: potency means the concentration at half of the fitted maximal effect; on the % scale 0 is the no-effect control and ±100 the full control effect
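qHTS, 1536-well. 20nM enzyme, pH 7.5 HEPES/EDTA/Tween-20 buffer; 15 min compound preinc., RT. Start: 75uM H3(1-25), 70uM AcCoA, 50uM ThioGlo1. Read Ex340/Em540 at t=0 (autofluorescence flag) and t=20 min.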
HP1b chromo inh – blocks HP1-beta chromodomain binding to methylated histone tails | P83916 | AlphaScreen HP1-beta / biotin-H3K9me3 peptide binding | Potency, µM (highest dose often 114 µM), for the others: top-dose activity change, negative = inhibition, usual class: inhibitors | actives 0.56% (n = 390,000); further: potency means the concentration at half of the fitted maximal effect; nearly all actives have a fitted effect of over 70% in size
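Compound inhibition of the preformed complex between 50 nM HP1-beta and 50 nM biotinylated H3K9me3 peptide was read by AlphaScreen. Buffer was PBS pH 7.4 with 0.01% Tween-20. Incubations ran 30 min at room temperature, with 10 ug/mL donor/acceptor beads.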
BAZ2B block – BAZ2B (human) inhibition | Q9UIF8 | AlphaScreen BAZ2B-H3K14Ac peptide displacement | Potency, µM (doses to about 114 µM), inactives show at the highest dose activity change, negative = inhibition, usual class: inhibitors | actives 4.4% (n = 360,000) | AID 504333; further: potency means the concentration at half of the fitted maximal effect; on the % scale 0 is the no-effect control and ±100 the full control effect; nearly all actives have a fitted effect of over 60% in size
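Compounds, titrated to a top concentration of 110 uM, were incubated 30 min at room temperature with preformed BAZ2B/acetyl-K14 H3 peptide complex (50 nM each). Proximity signal was measured by AlphaScreen after 20 min with beads.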
PLK1 PBD block – blocks phosphopeptide binding to human PLK1 polo-box domain; actives 2.8% (n = 360,000); Plk1 PBD binding of FITC phosphopeptide, fluorescence polarization; Potency, µM, without a hit: max response, negative = inhibition, hits mostly inhibitors; further: potency means the concentration at half of the fitted maximal effect; series mostly up to about 57 µM; on the % scale 0 is the no-effect control and ±100 the full control effect; nearly all actives have a fitted effect of over 65% in size
JMJD2A Tudor inh – blocks the human JMJD2A Tudor domain | O75164 | AlphaScreen JMJD2A-Tudor / H3K4me3 peptide binding | Potency, µM (series often up to 114 µM), inactives show at the highest dose activity change, negative = inhibition, actives largely listed as inhibitors | actives 4.4% (n = 390,000) | AID 504339; further: potency means the concentration at half of the fitted maximal effect; on the % scale 0 is the no-effect control and ±100 the full control effect; nearly all actives have a fitted effect of over 50% in size
* = called active by the depositor; ? = inconclusive; · = no result shown; [ ] = dose if it differs, or a comment. Unless noted, the call rests on the fitted dose curve; in most records, active means well fitted curve in the direction sought with a large enough effect; inconclusive means small, poorly fitted or top-dose-only effect, or another doubt; inactive means no such curve, though single readings can be large; an effect the other way counts as inactive or inconclusive.

SMILES	PI5P4Ka inh	GCN5L2 inh	HP1b chromo inh	BAZ2B block	PLK1 PBD block	JMJD2A Tudor inh
O=C(Nc1ccc2ccccc2n1)c1ccccc1Cl	4	-15%	31%	0%	-10%	3%
COc1ccc(-c2nc3ccc(NC(C)=O)cc3c(=O)n2Cc2ccccc2)cc1COc1ccc(NC(C)=O)cc1	·	·	19%	·	·	?
O=C(Nc1ccc(Cl)cc1)Nc1cc(S(=O)(=O)N2CCOCC2)ccc1N1CCCC1	0	-6%	3%	-33%	-11%	-33%
O=C(CCC1CCCC1)N1CCN(C(=O)c2ccco2)CC1	4	-1%	-1%	6%	24µM*	-28%[11.4 µM]
Cc1oc2ccc(OCc3ccc(F)cc3Cl)cc2c1C(=O)O	1	-1%	22%	-12%	-6%	-5%
COCC(C)NCC(=O)NC(C)CCc1ccccc1 (stereo not drawn)	-10	0%	-32%	56µM*	-14%	1µM*
NC(=O)c1ccccc1NC(=O)CC12CC3CC(CC(C3)C1)C2	7	2%	20%	-8%	-7%	-17%
Brc1cccc(/C=N/Nc2nn[nH]n2)c1	-8	-8%	40%	?	4%	-6%
Cc1ccc(CN2CCN(/N=C\C(Br)=C\c3ccccc3)CC2)cc1	21	19%	?	?	4%	45µM*
c1ccc(Cc2ccc(OCCCNC3CCCC3)cc2)cc1	·	-14%	·	56µM*	·	·
CC1CN(CCCCOc2ccc(Cl)c3ccccc23)CC(C)O1 (stereo not drawn)	19	-11%	-33%	?	8%	11µM*
COc1ccc2c(c1)N(C)/C(=C/c1cccc[n+]1C)S2	-2	-20%	34%	?	4%	?
O=C(CN1CCCN(Cc2ccc(F)cc2)S1(=O)=O)NCc1ccccc1Cl	·	-3%	38%	-2%	·	12%
c1ccc(-c2nc(NCc3ccco3)c3ccccc3n2)nc1	0	-9%	25%	45µM*	-15%	-34%[11.4 µM]
O=C(NCCN1C(=O)S/C(=C/c2cccnc2)C1=O)c1cccs1	-9	1%	59%	12%	-9%	-14%
Fc1ccccc1CN1CCN(c2ncccn2)CC1	2	-2%	-31%	?	1%	6.3µM*
CN(C)c1ccc(NC(=S)NC(=O)/C=C/c2ccc(Cl)cc2)cc1	2	-4%	?	-9%	?	14%[11.4 µM]
C=CCN1C(=O)c2ccc(C(=O)NCCOc3ccccc3F)cc2C1=O	-1	3%	38%	2%	-2%	-7%
c1ccc(SCCCCNC2CCCC2)cc1	1	-4%	-18%[57 µM]	56µM*	?	3.2µM*
Cc1cccc(C)c1NC(=S)N/N=C1\CC2CC=CC12 (stereo not drawn)	-2	-1%	?	-27%	15µM*	-34%
O=C(COC(=O)c1cc(S(=O)(=O)N2CCOCC2)ccc1Cl)Nc1ccccc1Cl	1	-1%	31%	10%	3%	-6%
Cn1c(Cn2c3ccccc3c3ccccc32)n[nH]c1=S	0	0%	23%	-4%	-2%	-10%
O=C(CCN1CCOCC1)NNC(=S)NC(=O)c1ccccc1	-3	0%	28%	·	-3%	18µM*
CC1CC(C)CN(CCCNC(=O)CN2C(=O)CSc3ccc(S(=O)(=O)N4CCOCC4)cc32)C1 (stereo not drawn)	2	-4%	28%	-3%[57.1 µM]	-11%	-10%
COC(=O)N/N=C/c1ccc(OC(=O)/C=C/c2ccco2)cc1	-51*	?	-21%	71µM*	-14%	?
SMILES	PI5P4Ka inh	GCN5L2 inh	HP1b chromo inh	BAZ2B block	PLK1 PBD block	JMJD2A Tudor inh
Cc1ccc(CSc2nnc(-c3ccncc3)n2C)cc1	0	-10%	47%	?	4%	89µM*
CC(C)N(C)CCOC(=O)c1ccccc1Br	-16	0%	19%	2%	24µM*	50µM*
N#CC1=C(SCC(=O)NCc2ccccc2)NC(=O)CC1c1ccco1 (stereo not drawn)	-30	-18%	?	-3%	9.5µM*	-27%[11.4 µM]
O=[N+]([O-])c1ccccc1S(=O)(=O)N1CCN(c2nc(-c3cccs3)nc3ccccc23)CC1	·	·	19%	·	·	-30%
CCCCn1c(/N=C/c2c[nH]c3ccccc23)nc2ccccc21	·	-5%	-15%	?	-3%	?
NC(=O)CSc1nnc(-c2ccccn2)n1N	-7	-1%	30%	22µM*	4%	71µM*
COc1ccc(CC(C)N2CCN(Cc3ccccc3)CC2)cc1OC (stereo not drawn)	-2	-3%	24%	-20%	-13%	-14%
CC(C)(C)C(=O)Nc1nnc(Cc2ccccc2)s1	·	0%	15%	5%	-9%	-4%
COc1ccc(-c2nn(-c3ccccc3)cc2C(=O)Nc2cccc(C(=O)O)c2)cc1[N+](=O)[O-]	?	-4%	-28%	40µM*	-22%	50µM*
O=C(Cn1cnc2sc(-c3ccccc3)cc2c1=O)NCc1ccccc1	·	-30%	5%	14%	-7%	-25%
CC(C)c1ccc2c(c1)C1(NN=C(c3ccccc3)S1)C(=O)N2 (stereo not drawn)	-15	-4%	?	10µM*	?	71µM*
O=c1c(Cc2c(F)cccc2Cl)c(O)ccn1CCCn1ccnc1	-1	-2%	-3%	?	-3%	-19%
CC(Cc1n[nH]c(=S)o1)c1ccccc1 (stereo not drawn)	-22	-3%	33%	?	24µM*	?
O=C(Nc1cc(Cl)ccc1Cl)c1ccc2c(c1)N(Cc1cccc(Cl)c1)C(=O)c1ccccc1S2=O (stereo not drawn)	·	9%	50%	2%	·	-1%
COc1ccc(N2CCN(c3cc(C)c4ccc(C)cc4n3)CC2)cc1	24	-17%	?	-38%	-8%	?
COc1ccc(Cc2nc3ccccc3n2CC(=O)N/N=C/c2ccc(O)cc2)cc1OC	1	-2%	24%	2%	-8%	-16%
CCCc1nnc(SCC(=O)N2CCOCC2)n1CCCOC	2	-1%	-8%	-4%	17µM*	-12%[11.4 µM]
S=c1[nH]nc(-c2ccco2)n1C1CCCCC1	-9	27%	?	-12%	-8%	3.2µM*
